The values that follow come from the supplement of paper PMC3545927.

The list shows a part of the results. The hit rate among all sequences tested is not known here.

For this assay, the target named is furin, P09958. The assay is described as follows: furin cleavage Z-score vs untreated control; higher = more cleavage, active = 3.5 or more, inactive = 1 or less, 8 variable residues between constant flanks. In a few lines: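 Purified furin digested bead-held 8-mer peptide–cDNA fusions at 1:10 enzyme:substrate in 0.01 ml of 50 mM HEPES pH 7.5 with CaCl2 and NaCl for 7.5, 15 or 30 min. The cleavage Z-score compares sequencing counts of released DNA with furin-free reactions on a log scale, with lowess adjustment and median absolute deviation scaling.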
Sequence of furin, P09958 (P09958 whole entry, the tested form may be a part): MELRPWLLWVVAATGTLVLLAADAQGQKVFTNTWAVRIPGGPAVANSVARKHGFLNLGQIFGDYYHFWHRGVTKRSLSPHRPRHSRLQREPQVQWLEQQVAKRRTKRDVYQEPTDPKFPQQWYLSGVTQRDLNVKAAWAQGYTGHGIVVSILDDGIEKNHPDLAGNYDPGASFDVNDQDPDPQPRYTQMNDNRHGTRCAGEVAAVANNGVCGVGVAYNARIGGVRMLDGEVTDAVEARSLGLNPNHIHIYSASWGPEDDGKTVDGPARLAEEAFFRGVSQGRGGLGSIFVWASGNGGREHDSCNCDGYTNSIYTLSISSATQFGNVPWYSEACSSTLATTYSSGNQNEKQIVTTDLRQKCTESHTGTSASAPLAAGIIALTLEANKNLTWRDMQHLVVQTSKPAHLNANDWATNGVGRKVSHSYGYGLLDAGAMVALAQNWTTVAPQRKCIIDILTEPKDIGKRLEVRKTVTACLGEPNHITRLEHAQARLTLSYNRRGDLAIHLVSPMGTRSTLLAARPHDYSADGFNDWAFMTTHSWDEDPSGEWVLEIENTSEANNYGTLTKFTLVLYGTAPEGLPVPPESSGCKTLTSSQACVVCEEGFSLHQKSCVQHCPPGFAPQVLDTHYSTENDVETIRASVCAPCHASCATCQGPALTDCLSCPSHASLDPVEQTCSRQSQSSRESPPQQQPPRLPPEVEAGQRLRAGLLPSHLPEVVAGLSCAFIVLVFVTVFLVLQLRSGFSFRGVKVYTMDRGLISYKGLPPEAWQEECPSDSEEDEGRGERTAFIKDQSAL

B1: HC429 (peptide)
chain: CAFVLNNTRPAGNASASA
In the case of B1, the “furin cleavage Z-score” value runs as follows: (7.5 min) -0.02 (inactive); (15 min) 0.46 (inactive); (30 min) -0.424 (inactive).

B2: FS-291 (peptide)
chain: CARRLRARREAGNASASA
Take B2: the “furin cleavage Z-score” value by setting is: (7.5 min) 9.55 (active); (15 min) 8.95 (active); (30 min) 6.29 (active).

B3: FS-288 (peptide)
chain: CARARRLRREAGNASASA
For B3, the “furin cleavage Z-score” value by setting is: (7.5 min) 12.9 (active); (15 min) 12.3 (active); (30 min) 9.18 (active).

B4: FS-2889 (peptide)
chain: CARARRRSAEAGNASASA
With B4, the “furin cleavage Z-score” value by setting is: (7.5 min) 2.93; (15 min) 2.98; (30 min) 4.07 (active).

B5: FS-1995 (peptide)
chain: CARARRRTPTAGNASASA
Turning to B5, the “furin cleavage Z-score” value was 0.355 (inactive) (7.5 min), 2.75 (15 min) and 0.804 (inactive) (30 min).

B6: FS-2071 (peptide)
chain: CARRLREAVQAGNASASA
Turning to B6, the “furin cleavage Z-score” value reads like this: (7.5 min) 0.989 (inactive); (15 min) -0.0587 (inactive); (30 min) 2.28.

B7: FS-2203 (peptide)
chain: CARARRSMDEAGNASASA
With B7, the “furin cleavage Z-score” value reads like this: (7.5 min) 10.2 (active); (15 min) 11.1 (active); (30 min) 8.05 (active).

B8: FS-2887 (peptide)
chain: CARARKLADEAGNASASA
Regarding B8, the “furin cleavage Z-score” value is, setting by setting: (7.5 min) 0.23 (inactive); (15 min) -0.74 (inactive); (30 min) -2.19 (inactive).

B9: HC981 (peptide)
chain: CAVTKYIMTCAGNASASA
Take B9: the “furin cleavage Z-score” value was -0.549 (inactive) (7.5 min), -0.794 (inactive) (15 min) and 0.2 (inactive) (30 min).

B10: HC2375 (peptide)
chain: CAEVPCHHPSAGNASASA
Turning to B10, the “furin cleavage Z-score” value (7.5 min) was 0.748 (inactive), the “furin cleavage Z-score” value (15 min) is 1.23 and the “furin cleavage Z-score” value (30 min) was 0.223 (inactive).

B11: HC1198 (peptide)
chain: CAAPNYTFALAGNASASA
As for B11, the “furin cleavage Z-score” value is -1.92 (inactive) (7.5 min), -0.299 (inactive) (15 min) and -0.368 (inactive) (30 min).

B12: HC1546 (peptide)
chain: CAGDPPQPEYAGNASASA
Consider B12, for which the “furin cleavage Z-score” value is, setting by setting: (7.5 min) -0.406 (inactive); (15 min) -0.628 (inactive); (30 min) 0.347 (inactive).

B13: HC279 (peptide)
chain: CARCWVAMTPAGNASASA
Turning to B13, the “furin cleavage Z-score” value was -1.59 (inactive) (7.5 min), 1.01 (15 min) and -0.0231 (inactive) (30 min).

B14: FS-2245 (peptide)
chain: CARVRRLFCRAGNASASA
Take B14: the “furin cleavage Z-score” value by setting is: (7.5 min) 0.941 (inactive); (15 min) 1.51; (30 min) 0.361 (inactive).

B15: FS-2106 (peptide)
chain: CARVRRAGQGAGNASASA
Regarding B15, the “furin cleavage Z-score” value is, setting by setting: (7.5 min) 3.76 (active); (15 min) 5.43 (active); (30 min) 4.94 (active).

B16: HC1652 (peptide)
chain: CASVSHARPRAGNASASA
As to B16, the “furin cleavage Z-score” value is, setting by setting: (7.5 min) 0.173 (inactive); (15 min) -1.3 (inactive); (30 min) -0.282 (inactive).

B17: FS-2621 (peptide)
chain: CARVRRAATPAGNASASA
Consider B17, for which the “furin cleavage Z-score” value runs as follows: (7.5 min) 11.8 (active); (15 min) 12.6 (active); (30 min) 10.3 (active).

B18: FS-2842 (peptide)
chain: CARVRKDGGGAGNASASA
Regarding B18, the “furin cleavage Z-score” value is, setting by setting: (7.5 min) -0.741 (inactive); (15 min) 1.03; (30 min) -1.03 (inactive).

B19: FS-3123 (peptide)
chain: CARVRRAIPRAGNASASA
As to B19, the “furin cleavage Z-score” value was 5.13 (active) (7.5 min), 4.64 (active) (15 min) and 6.32 (active) (30 min).

B20: FS-2319 (peptide)
chain: CARVRRQIHAAGNASASA
On to B20, for which the “furin cleavage Z-score” value is, setting by setting: (7.5 min) 8.32 (active); (15 min) 8.68 (active); (30 min) 7.57 (active).

B21: HC6 (peptide)
chain: CAMEEFSQHLAGNASASA
Regarding B21, the “furin cleavage Z-score” value is, setting by setting: (7.5 min) -0.132 (inactive); (15 min) -1.04 (inactive); (30 min) -0.188 (inactive).

B22: CS9 (peptide)
chain: CAADTVDGAGAGNASASA
For the sequence B22, the “furin cleavage Z-score” value runs as follows: (7.5 min) 0.142 (inactive); (15 min) -1.09 (inactive); (30 min) -0.572 (inactive).

B23: HC1671 (peptide)
chain: CADEECSQHLAGNASASA
Consider B23, for which the “furin cleavage Z-score” value is, setting by setting: (7.5 min) 0.117 (inactive); (15 min) 0.56 (inactive); (30 min) -0.0902 (inactive).

B24: HC2163 (peptide)
chain: CAEAVTSTWVAGNASASA
For the sequence B24, the “furin cleavage Z-score” value runs as follows: (7.5 min) 1.01; (15 min) -0.993 (inactive); (30 min) -0.235 (inactive).

B25: HC1829 (peptide)
chain: CAYTPCSGSWAGNASASA
As to B25, the “furin cleavage Z-score” value runs as follows: (7.5 min) -0.863 (inactive); (15 min) -0.615 (inactive); (30 min) -0.179 (inactive).

B26: HC2195 (peptide)
chain: CAEVHTSTWVAGNASASA
Consider B26, for which the “furin cleavage Z-score” value runs as follows: (7.5 min) 0.614 (inactive); (15 min) -0.225 (inactive); (30 min) 1.53.

B27: FS-1700 (peptide)
chain: CARFKKFATEAGNASASA
B27: the “furin cleavage Z-score” value (7.5 min) is 0.401 (inactive), the “furin cleavage Z-score” value (15 min) is 0.983 (inactive) and the “furin cleavage Z-score” value (30 min) is -0.463 (inactive).

B28: HC1093 (peptide)
chain: CAAFKIMSGEAGNASASA
In the case of B28, the “furin cleavage Z-score” value is -0.371 (inactive) (7.5 min), -0.656 (inactive) (15 min) and -1.3 (inactive) (30 min).

B29: FS-1877 (peptide)
chain: CAAGRRSEAEAGNASASA
As for B29, the “furin cleavage Z-score” value is -2 (inactive) (7.5 min), -1.75 (inactive) (15 min) and -0.59 (inactive) (30 min).

B30: FS-3130 (peptide)
chain: CARWGRSAQGAGNASASA
Regarding B30, the “furin cleavage Z-score” value (7.5 min) is 4.05 (active), the “furin cleavage Z-score” value (15 min) was 4 (active) and the “furin cleavage Z-score” value (30 min) is 4.18 (active).

B31: FS-1853 (peptide)
chain: CARFKRWKAEAGNASASA
For the sequence B31, the “furin cleavage Z-score” value (7.5 min) worked out at 3.27, the “furin cleavage Z-score” value (15 min) is 4.72 (active) and the “furin cleavage Z-score” value (30 min) was 6.24 (active).

B32: HC1249 (peptide)
chain: CADPSHITAEAGNASASA
For B32, the “furin cleavage Z-score” value was -0.448 (inactive) (7.5 min), -0.687 (inactive) (15 min) and -1.36 (inactive) (30 min).

B33: FS-2388 (peptide)
chain: CARVRRSTAEAGNASASA
With B33, the “furin cleavage Z-score” value is 12.5 (active) (7.5 min), 12.2 (active) (15 min) and 8.54 (active) (30 min).

B34: FS-3125 (peptide)
chain: CARVRREDTPAGNASASA
As for B34, the “furin cleavage Z-score” value by setting is: (7.5 min) 7.61 (active); (15 min) 7.5 (active); (30 min) 6.22 (active).

B35: FS-3016 (peptide)
chain: CARPDRSSQGAGNASASA
Take B35: the “furin cleavage Z-score” value is, setting by setting: (7.5 min) -1.72 (inactive); (15 min) -1.8 (inactive); (30 min) -1.46 (inactive).

B36: FS-2057 (peptide)
chain: CARPPRPAQGAGNASASA
In the case of B36, the “furin cleavage Z-score” value reads like this: (7.5 min) -0.496 (inactive); (15 min) -0.739 (inactive); (30 min) -0.973 (inactive).

B37: HC1646 (peptide)
chain: CAFTAGYSGGAGNASASA
Take B37: the “furin cleavage Z-score” value by setting is: (7.5 min) -0.828 (inactive); (15 min) -0.656 (inactive); (30 min) -0.88 (inactive).

B38: HC2337 (peptide)
chain: CAESPCHRPSAGNASASA
Turning to B38, the “furin cleavage Z-score” value was 1.16 (7.5 min), 0.888 (inactive) (15 min) and -0.202 (inactive) (30 min).

B39: HC1929 (peptide)
chain: CATTPCSGSYAGNASASA
Consider B39, for which the “furin cleavage Z-score” value runs as follows: (7.5 min) -0.34 (inactive); (15 min) -0.574 (inactive); (30 min) 0.025 (inactive).

B40: HC2504 (peptide)
chain: CASTICSAHLAGNASASA
As for B40, the “furin cleavage Z-score” value runs as follows: (7.5 min) 1.31; (15 min) -0.501 (inactive); (30 min) 1.12.

B41: HC552 (peptide)
chain: CAVPGAVYTFAGNASASA
B41: the “furin cleavage Z-score” value reads like this: (7.5 min) -0.518 (inactive); (15 min) 0.509 (inactive); (30 min) -0.772 (inactive).

B42: FS-2325 (peptide)
chain: CARALRSLDLAGNASASA
For the sequence B42, the “furin cleavage Z-score” value (7.5 min) was 3.52 (active), the “furin cleavage Z-score” value (15 min) came out at 2.8 and the “furin cleavage Z-score” value (30 min) was 4.65 (active).

B43: FS-2535 (peptide)
chain: CARVRRAAQAAGNASASA
For the sequence B43, the “furin cleavage Z-score” value (7.5 min) is 8.23 (active), the “furin cleavage Z-score” value (15 min) was 7.6 (active) and the “furin cleavage Z-score” value (30 min) is 6.83 (active).

B44: FS-2105 (peptide)
chain: CARVRRAAQGAGNASASA
Turning to B44, the “furin cleavage Z-score” value is 8.98 (active) (7.5 min), 8.61 (active) (15 min) and 7.68 (active) (30 min).

B45: FS-1796 (peptide)
chain: CARTDRSSDRAGNASASA
As to B45, the “furin cleavage Z-score” value reads like this: (7.5 min) -0.725 (inactive); (15 min) -1.9 (inactive); (30 min) -1.59 (inactive).

B46: FS-3174 (peptide)
chain: CARVRRQLDRAGNASASA
With B46, the “furin cleavage Z-score” value by setting is: (7.5 min) 10.3 (active); (15 min) 12.6 (active); (30 min) 9.92 (active).

B47: FS-3076 (peptide)
chain: CARSCRAAQAAGNASASA
Consider B47, for which the “furin cleavage Z-score” value was 0.547 (inactive) (7.5 min), 1.19 (15 min) and 1.76 (30 min).

B48: HC781 (peptide)
chain: CAPAAYAAQGAGNASASA
As for B48, the “furin cleavage Z-score” value is, setting by setting: (7.5 min) 0.244 (inactive); (15 min) 1.54; (30 min) 0.00948 (inactive).

B49: FS-1944 (peptide)
chain: CARALRSSGTAGNASASA
B49: the “furin cleavage Z-score” value is -0.0204 (inactive) (7.5 min), -0.353 (inactive) (15 min) and 0.495 (inactive) (30 min).

B50: FS-2641 (peptide)
chain: CARALRSVSRAGNASASA
On to B50, for which the “furin cleavage Z-score” value is -0.658 (inactive) (7.5 min), -0.337 (inactive) (15 min) and 0.074 (inactive) (30 min).
